In the library only some 19% were active in any assay of this set; here they are far more common.
DT40 TDP1 CPT: growth inhibition of DT40 Tdp1-/-;hTDP1 cells with camptothecin (screen for TDP1 inhibitors); chicken DT40 Tdp1-/-;hTDP1 cells + 20 nM CPT, ATP luminescence, 48 h; Potency, µM (highest dose often 46.2 µM), hits mostly inhibitors; actives 12% (n = 420,000); AID 686979; note: nearly all actives have a fitted effect of over 55% in size
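Chicken DT40 Tdp1-/- cells complemented with human TDP1, 400 cells/well, exposed to compounds plus 20 nM camptothecin for at least 48 h at 37 C; viability read as ATP content by CellTiter-Glo luminescence.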
DT40 TDP1 no CPT: qHTS for Inhibitors of human tyrosyl-DNA phosphodiesterase 1 (TDP1): qHTS in cells in absence of CPT. DT40 Tdp1-/- hTDP1 cells, no CPT, ATP luminescence, 48 h. Potency, µM (doses to about 46.2 µM), actives largely listed as inhibitors. actives 15% (n = 420,000). AID 686978, 2013; note: nearly all actives have a fitted effect of over 55% in size
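Chicken DT40 Tdp1-/- cells complemented with human TDP1, screened without camptothecin (DMSO vehicle only), 400 cells/well. Compounds pin-transferred, cells incubated at 37 °C for at least 48 hr. Growth read as ATP-dependent luminescence (CellTiter-Glo, 30 min at RT).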
IL1B secr inh: blocks inflammasome-driven IL-1 beta release. THP-1 LPS/ATP IL-1B secretion, AlphaLISA, 16 h; active compounds read low. activity change, % at 57.5 µM. actives 4.7% (n = 360,000); in the data active = activity change below about -50%; inconclusive = mostly about -30% to -49%
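Secreted IL-1B measured by AlphaLISA bead assay after 16 h compound exposure of THP-1 cells; compounds (final up to 57.5 uM) added 1 h before LPS (250 ng/mL) and ATP (1.25 mM) stimulation; lower signal means less secretion.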
HT1080NT lethal: kills 2HG-producing HT-1080-NT fibrosarcoma cells. HT-1080-NT fibrosarcoma viability, CellTiter-Glo ATP luminescence, 48 h. Potency, µM (titrated, usually from 46.1 µM), usual class: cytotoxic. actives 1.6% (n = 360,000). AID 686970;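 note: NT is the 2HG producing partner of a matched IDH1 knockdown line; nearly all actives have a fitted effect of over 55% in size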
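Toxicity toward the 2HG-producing NT line was scored as %Activity, normalised to DMSO and no-cell wells, from CellTiter-Glo luminescence after 48 hours' treatment.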
HT1080 IDH1KD tx: kills HT-1080 cells with IDH1 knockdown; HT-1080 IDH1 knockdown viability, ATP luminescence, 48 h; Potency, µM (top dose mostly 46.1 µM), usual class: cytotoxic; actives 2% (n = 360,000); AID 686971
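Viability of IDH1-knockdown HT-1080 fibrosarcoma cells was assessed by CellTiter-Glo after 48 h at 37 °C with titrated compound; concentration-effect curves were classified by fit quality and response size.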
Large screens that a line does not name were inactive. Unless noted, calls come from the whole dose curve; as a rule, active = well fitted curve in the direction sought with a large enough effect; inconclusive = small, poorly fitted or top-dose-only effect, or another doubt; inactive = no such curve, though single readings can be large; an effect the other way counts as inactive or inconclusive.

CCn1c(=O)cc(OCC(=O)N2CCN(c3cccc(C(F)(F)F)c3)CC2)c2ccccc21	DT40 TDP1 CPT 16µM, DT40 TDP1 no CPT 23µM
COC(=O)Cn1c(=NC(=O)c2nc3ccccc3s2)sc2cc(S(N)(=O)=O)ccc21	DT40 TDP1 CPT inconclusive, DT40 TDP1 no CPT inconclusive
Cc1ccc(N2CC(c3nnc(Cc4ccc(F)cc4)o3)CC2=O)cc1 (stereo unspecified)	none (no result: IL1B secr inh, HT1080NT lethal, HT1080 IDH1KD tx)
COc1ccccc1CNC(=O)c1ccc2nc(C)c(N(C)Cc3ccc(NC(C)=O)cc3)n2c1	DT40 TDP1 CPT 16.4µM, DT40 TDP1 no CPT 14.6µM
CCCCc1c(-c2ccccc2OC)ncn1CCc1cccc(F)c1	DT40 TDP1 CPT 16µM, DT40 TDP1 no CPT 21µM, HT1080NT lethal 21µM, HT1080 IDH1KD tx 18µM
NC(Cc1ccc(Cl)cc1)c1csc(Nc2cc(NCCCO)ncn2)n1 (stereo unspecified)	DT40 TDP1 CPT inconclusive, DT40 TDP1 no CPT 14.6µM, IL1B secr inh -60.1, HT1080NT lethal inconclusive, HT1080 IDH1KD tx inconclusive
CNC(=O)C1CCN(C(=O)N2CC(C)Oc3ccc(Cl)cc32)CC1 (stereo unspecified)	none (no result: IL1B secr inh, HT1080NT lethal, HT1080 IDH1KD tx)
CCN(CCO)c1ccc(NC(=S)Nc2cccc(S(=O)(=O)N(C)C)c2)cc1	DT40 TDP1 no CPT inconclusive, HT1080 IDH1KD tx inconclusive
CC(C)N(Cc1ccccc1)C(=O)CN1C(=O)CSc2ccc(S(=O)(=O)N3CCCC3)cc21	DT40 TDP1 CPT 12µM (no result: IL1B secr inh, HT1080NT lethal, HT1080 IDH1KD tx)
COCCCn1c(SCc2ccccc2F)nc2c(sc3ccccc32)c1=O	DT40 TDP1 CPT inconclusive, DT40 TDP1 no CPT 15µM (no result: IL1B secr inh, HT1080NT lethal, HT1080 IDH1KD tx)
O=C(NN=C1CCN(Cc2ccccc2)CC1)C(O)c1ccccc1 (stereo unspecified)	none
CCOC(=O)c1cnc2cc(-c3ccc(Cl)cc3)nn2c1-c1ccccc1	DT40 TDP1 CPT inconclusive, DT40 TDP1 no CPT 13µM (no result: IL1B secr inh, HT1080NT lethal, HT1080 IDH1KD tx)
CSCC(C)N1CCC(CO)(CCc2ccccc2)CC1 (stereo unspecified)	none
OC(c1ccc(F)cc1)c1nc(-c2cncnc2)cs1 (stereo unspecified)	DT40 TDP1 CPT inconclusive, IL1B secr inh -86
Nc1cnc(Nc2ccc(Br)cc2)nc1N	DT40 TDP1 CPT inconclusive, DT40 TDP1 no CPT 14.6µM
O=c1c(-c2ccc(O)cc2)coc2cc(O)cc(O)c12	DT40 TDP1 CPT 13.3µM, DT40 TDP1 no CPT 11.9µM
COc1ccc(-n2nc(C(=O)NCc3ccco3)c3c4ccccc4n(C)c3c2=O)cc1Cl	DT40 TDP1 CPT inconclusive, DT40 TDP1 no CPT 10.3µM
O=C(Nc1ccc(F)cc1F)c1cc(-c2ccc3c(c2)OCO3)on1	none
Cc1ccc(S(=O)(=O)N2CCC(=O)N(C(COCc3ccc(Cl)cc3)Cc3ccccc3)CC2)cc1 (stereo unspecified)	DT40 TDP1 CPT inconclusive, DT40 TDP1 no CPT 16µM
Cc1ccc(F)c(CNC(=O)C2CCC(=O)N(Cc3ccccn3)C2)c1F (stereo unspecified)	DT40 TDP1 CPT inconclusive
COC(=O)c1c(NC(=O)C2COc3ccccc3O2)sc2c1CCN(Cc1ccccc1)C2 (stereo unspecified)	DT40 TDP1 CPT 16µM, DT40 TDP1 no CPT 21µM
CN(C)CCN(C)C1CN(C2CCCC2)S(=O)(=O)C1 (stereo unspecified)	none
CCCCc1c(-c2ccccc2OC)ncn1CCc1cccc(OC)c1	DT40 TDP1 CPT 15µM, DT40 TDP1 no CPT 18µM, IL1B secr inh -69, HT1080NT lethal 18µM, HT1080 IDH1KD tx 16µM
COc1ccc(CNC(=O)C2=CC(c3ccc(C)cc3)=NS(=O)(=O)N2C)cc1	none
Cn1ncc(N=Cc2ccccc2)c1C(=O)Nc1cccc(Cl)c1	DT40 TDP1 CPT inconclusive, DT40 TDP1 no CPT 18µM
O=C(NCc1cccc(F)c1)Nc1nnc([C@H]2C[C@H](O)[C@@H](CO)O2)s1	none
Cc1ccc(CNC(=O)C2CCN(S(=O)(=O)N3CCC(C)CC3)CC2)cc1	DT40 TDP1 no CPT inconclusive
